“And” between values parts separate entries of the source, which are not always exact repeats. Equal entries are not always repeated. The source made the active and inactive calls. Unless noted, the rule behind the calls is not given here.
Experiments:
[1] = test system: Wnt5a (protein binding on small-molecule microarray); assay: Wnt5a binders on small-molecule microarray, primary screen, biophysical, 635/667 nm fluorescence (AID 1142); conditions: 635 nm fluorescence, higher = more signal;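 note: fluorescence read at 667 nm with signal to noise per printed feature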
[2] = cell viability in Huh7 cells, primary screen, cytotoxicity control for HCV replication inhibitor project, CellTiter-Glo luminescence, basal, 48 h (AID 1143); conditions: Huh7 HCV replicon, higher = more signal, called active from +8 up or from −8 down;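 note: Huh7 hepatoma cells carrying a hepatitis C replication reporter with no stimulus; test concentration not given here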
[3] = P. aeruginosa biofilm formation inhibitors, primary screen, PAO1 strain, BacTiter-Glo luminescence, LB-PBS (AID 1144); conditions: 12 h, higher = more signal
[4] = CREB reporter modulators without forskolin, primary screen, cell-based, PC12, CRE-LacZ reporter, unstimulated (AID 1145); conditions: no forskolin, luminescence, 4.5 h, higher = more signal, called active from +8 up or from −8 down
[5] = CREB reporter modulators under forskolin, primary screen, cell-based, PC12, CRE-LacZ reporter, forskolin-stimulated (AID 1146); conditions: luminescence, 4.5 h, higher = more signal, called active from +8 up or from −8 down;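 note: PC12 cells with 6xCRE LacZ reporter stimulated by forskolin 10 µM; beta-galactosidase reporter signal reflecting CREB driven transcription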
[6] = target: Streptavidin (Streptomyces avidinii) (UniProt P22629); assay: streptavidin binders on small-molecule microarray, primary screen, artefact control for SMM compound annotation, biophysical, 635/667 nm fluorescence (AID 1147); conditions: streptavidin binding, higher = more signal;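 note: signal reflects streptavidin binding to arrayed compounds as a control protein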
[7] = small-molecule binders of probe aInhba, primary screen, biochemical, small-molecule microarray, 635/667 nm fluorescence (AID 1148); conditions: higher = more signal;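 note: score merges 667nm spot fluorescence with signal-to-noise for antibody binding to printed compounds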
[8] = target: Torsin-1A (Homo sapiens) (UniProt O14656); assay: torsin A binders from cell lysate, primary screen, small-molecule microarray, wild-type, 635/667 nm (AID 1149); conditions: COS7 hTOR1A-WT lysate, 635 nm fluorescence, higher = more signal
[9] = target: Torsin-1A (Homo sapiens) (UniProt O14656); assay: small-molecule binders of mutant TOR1A in lysate, primary screen, cell lysate, small-molecule microarray, COS7 lysate, 635/667 nm fluorescence (AID 1150); conditions: COS7 hTOR1A mutant lysate, 635 nm fluorescence, higher = more signal;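 note: score pools 667 nm emission and signal to noise measuring lysate protein binding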
[10] = test system: Sonic hedgehog protein (Shh); assay: small-molecule binders of Shh protein, primary screen, biochemical, small-molecule microarray, 635/667 nm fluorescence (AID 1151); conditions: small-molecule microarray binding, 635 nm fluorescence; higher = more signal;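 note: Shh protein binding to compounds spotted on small-molecule microarray slides; score combines spot fluorescence intensity with signal-to-noise across triplicate slides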
[11] = E. coli DRC41 culture turbidity changes, primary screen, E. coli filamentation inducer project, strain DRC41, OD650, 48 h (AID 1152);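 note: E. coli MC1000 strain DRC41 lacking acrAB efflux pump and sulA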; conditions: E. coli DRC41 (acrAB sulA), higher = more signal, called active from +8 up or from −8 down
[12] = small-molecule binders of probe aLefty1, primary screen, biochemical, small-molecule microarray, 635/667 nm fluorescence (AID 1153); conditions: higher = more signal;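 note: score merges spot fluorescence with signal-to-noise ratio from the scanned slide images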
[13] = PSAC antagonists in infected red cells, primary screen, cell-based, P. falciparum Indochina, OD700, 1 h (AID 1154); conditions: P. falciparum Indochina infected RBC osmotic lysis, higher = more signal, called active from +8 up or from −8 down
[14] = PSAC antagonists in infected red cells, primary screen, cell-based, P. falciparum Indochina, OD700, 2 h (AID 1155);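 note: lysis reports solute entry through the parasite surface anion channel PSAC; channel blockers reduce lysis of infected cells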; conditions: P. falciparum Indochina infected erythrocytes, osmotic lysis OD700; higher = more signal, called active from +8 up or from −8 down
[15] = osmotic lysis modulators in infected erythrocytes, primary screen, PSAC antagonist project, cell-based, P. falciparum Indochina, OD700, 3 h (AID 1156); conditions: higher = more signal, called active from +8 up or from −8 down
[16] = PSAC antagonists in infected red cells, primary screen, cell-based, P. falciparum Indochina, OD700, 18 h (AID 1157); conditions: P. falciparum Indochina infected erythrocytes, osmotic lysis OD700, 18 h; higher = more signal, called active from +8 up or from −8 down
[17] = modulators of S6 phosphorylation in cells, primary screen, cell-based, A549, cytoblot, luminescence, serum-stimulated (AID 1158); conditions: A549 phospho-S6 cytoblot, 5 h, higher = more signal;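 note: serum-stimulated A549 lung adenocarcinoma cells; signal is phosphorylated S6 detected by cytoblot immunostaining with HRP secondary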
[18] = target: NADPH oxidase 2 (Homo sapiens) (UniProt P04839); assay: NOX2-dependent H2O2 signal modulators, primary screen, NOX inhibitor project, cell-based, HEK293-NOX2, PMA-stimulated, Amplex Red fluorescence (AID 1159); conditions: 45 min, higher = more signal, called active from +8 up or from −8 down; note: test concentration not given here
[19] = target: NADPH oxidase 4 (Homo sapiens) (UniProt Q9NPH5); assay: NOX4-dependent H2O2 signal modulators, primary screen, NOX inhibitor project, cell-based, HEK293-NOX4, tetracycline-induced, Amplex Red fluorescence (AID 1160); conditions: 45 min, higher = more signal, called active from +8 up or from −8 down
[20] = target: NADPH oxidase 5 (Homo sapiens) (UniProt Q96PH1); assay: NOX5-dependent H2O2 signal modulators, primary screen, NOX inhibitor project, cell-based, HEK293-NOX5, Amplex Red fluorescence (AID 1161); conditions: HEK293-NOX5, ionomycin, 45 min, higher = more signal
Chain of NADPH oxidase 5 (Homo sapiens) (Q96PH1 whole entry, looked up): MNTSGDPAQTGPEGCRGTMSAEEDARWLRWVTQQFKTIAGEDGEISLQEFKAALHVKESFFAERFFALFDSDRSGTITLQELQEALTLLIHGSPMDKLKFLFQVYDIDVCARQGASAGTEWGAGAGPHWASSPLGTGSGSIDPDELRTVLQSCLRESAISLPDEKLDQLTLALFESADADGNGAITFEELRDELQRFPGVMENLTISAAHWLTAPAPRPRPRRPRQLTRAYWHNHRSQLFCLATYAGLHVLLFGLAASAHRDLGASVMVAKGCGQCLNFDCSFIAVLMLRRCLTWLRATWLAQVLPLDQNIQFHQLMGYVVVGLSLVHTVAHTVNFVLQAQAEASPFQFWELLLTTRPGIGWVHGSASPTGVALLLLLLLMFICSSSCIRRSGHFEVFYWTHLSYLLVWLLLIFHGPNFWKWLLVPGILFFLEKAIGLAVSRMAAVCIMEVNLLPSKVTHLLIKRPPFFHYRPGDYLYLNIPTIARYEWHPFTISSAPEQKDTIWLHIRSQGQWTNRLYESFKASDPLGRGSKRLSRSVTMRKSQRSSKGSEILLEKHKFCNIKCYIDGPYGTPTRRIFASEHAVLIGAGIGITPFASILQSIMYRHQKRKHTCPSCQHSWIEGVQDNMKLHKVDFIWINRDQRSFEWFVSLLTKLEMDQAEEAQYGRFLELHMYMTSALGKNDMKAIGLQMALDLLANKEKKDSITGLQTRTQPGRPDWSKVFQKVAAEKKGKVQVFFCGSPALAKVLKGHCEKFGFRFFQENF

Chain of NADPH oxidase 4 (Homo sapiens) (Q9NPH5 whole entry, looked up): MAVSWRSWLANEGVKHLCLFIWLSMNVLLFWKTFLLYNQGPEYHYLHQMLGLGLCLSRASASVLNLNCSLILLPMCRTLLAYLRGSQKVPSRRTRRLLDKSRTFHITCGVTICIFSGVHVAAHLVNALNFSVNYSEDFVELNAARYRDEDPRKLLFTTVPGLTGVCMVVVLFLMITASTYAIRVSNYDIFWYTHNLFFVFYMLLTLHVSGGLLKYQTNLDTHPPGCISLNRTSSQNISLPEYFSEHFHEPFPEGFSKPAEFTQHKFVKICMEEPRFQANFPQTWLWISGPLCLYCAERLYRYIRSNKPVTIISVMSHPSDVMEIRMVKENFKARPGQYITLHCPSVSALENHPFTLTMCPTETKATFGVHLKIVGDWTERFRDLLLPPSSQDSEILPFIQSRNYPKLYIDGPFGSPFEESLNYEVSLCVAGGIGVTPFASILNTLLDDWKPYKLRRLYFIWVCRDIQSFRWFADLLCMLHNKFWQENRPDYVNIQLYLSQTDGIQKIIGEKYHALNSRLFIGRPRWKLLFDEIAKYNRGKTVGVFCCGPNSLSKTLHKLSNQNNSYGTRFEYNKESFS
Chain of Torsin-1A (Homo sapiens) (O14656 whole entry, looked up): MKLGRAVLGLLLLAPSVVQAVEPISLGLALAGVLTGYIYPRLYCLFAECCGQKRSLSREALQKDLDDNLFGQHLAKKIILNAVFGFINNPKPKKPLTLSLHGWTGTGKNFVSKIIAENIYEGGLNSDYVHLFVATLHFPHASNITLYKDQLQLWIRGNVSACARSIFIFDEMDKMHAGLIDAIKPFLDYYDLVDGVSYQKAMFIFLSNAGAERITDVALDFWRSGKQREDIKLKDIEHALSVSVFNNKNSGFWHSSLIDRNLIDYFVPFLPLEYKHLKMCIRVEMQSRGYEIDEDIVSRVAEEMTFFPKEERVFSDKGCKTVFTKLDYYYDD
Chain of NADPH oxidase 2 (Homo sapiens) (P04839 whole entry, looked up): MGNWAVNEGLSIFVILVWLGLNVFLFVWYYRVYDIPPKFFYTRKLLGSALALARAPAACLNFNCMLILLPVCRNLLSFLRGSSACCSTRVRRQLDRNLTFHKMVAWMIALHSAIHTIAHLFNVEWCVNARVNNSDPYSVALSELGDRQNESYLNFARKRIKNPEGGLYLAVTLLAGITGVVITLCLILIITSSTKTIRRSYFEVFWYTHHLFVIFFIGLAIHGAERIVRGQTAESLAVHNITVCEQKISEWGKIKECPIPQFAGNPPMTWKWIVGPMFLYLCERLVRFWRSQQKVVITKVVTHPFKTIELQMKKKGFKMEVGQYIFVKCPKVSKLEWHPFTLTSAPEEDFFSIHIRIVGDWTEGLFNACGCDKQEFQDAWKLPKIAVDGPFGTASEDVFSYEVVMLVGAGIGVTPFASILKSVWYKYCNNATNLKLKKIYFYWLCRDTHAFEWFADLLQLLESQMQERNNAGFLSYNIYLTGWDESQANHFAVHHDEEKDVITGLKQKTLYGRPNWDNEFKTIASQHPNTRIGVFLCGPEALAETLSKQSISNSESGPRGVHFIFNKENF
Chain of Streptavidin (Streptomyces avidinii) (P22629 whole entry, looked up): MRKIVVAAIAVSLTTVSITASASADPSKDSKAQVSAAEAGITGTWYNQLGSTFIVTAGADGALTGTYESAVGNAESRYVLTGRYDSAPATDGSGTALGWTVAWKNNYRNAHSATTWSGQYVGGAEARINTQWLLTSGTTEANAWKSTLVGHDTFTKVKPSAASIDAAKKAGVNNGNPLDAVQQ

Compound	composite z-score [1]	z-score [2]	z-score [3]	z-score [4]	z-score [5]	composite z-score [6]	composite z-score [7]	composite z-score [8]	composite z-score [9]	composite z-score [10]	z-score [11]	composite z-score [12]	z-score [13]	z-score [14]	z-score [15]	z-score [16]	z-score [17]	z-score [18]	z-score [19]	z-score [20]
C=C[C@H](C)[C@@H](O)c1ccc(OCCO)cc1	-0.827 and -0.751	-1.64 (inactive) and 0.216 (inactive)	0.0711 (inactive) and -0.987 (inactive)	-0.883 (inactive) and 0.861 (inactive)	-0.783 (inactive) and -0.722 (inactive)	0.129 and -0.772	-0.37 and -0.208	-1.96 and -1.8	-2.09 and -1.25	0.134 and 0.524	-0.454 (inactive) and -0.0821 (inactive)	-0.235 and -0.146	0.92 (inactive) and 1.14 (inactive)	0.613 (inactive) and 0.0956 (inactive)	-0.642 (inactive) and -0.202 (inactive)	0.232 (inactive) and 0.252 (inactive)	-0.248 and -0.5	0.149 (inactive) and -0.758 (inactive)	0.101 (inactive) and -0.0609 (inactive)	0.297 and 0.492
Cc1ccc(S(=O)(=O)N[C@H]2COC(=O)[C@@H](C)COC(=O)[C@H](C)NC(=O)CC=C[C@H]2C)cc1	0.105	0.365 (inactive)	-0.16 (inactive)	-0.204 (inactive)	-0.253 (inactive)	-0.192	-0.128	-0.233	-0.11	0.837	-0.117 (inactive)	-0.195	-0.306 (inactive)	0.286 (inactive)	0.501 (inactive)	0.0584 (inactive)	-0.177	-1.36 (inactive)	0.555 (inactive)	0.0658
C[N+](C)(C)CCCCNC(=O)[C@@H]1C[C@@H]2C(=O)N[C@@H](CCCC[N+](C)(C)C)C(=O)N2[C@@H]1c1cccc(OCCO)c1	1.07 and 0.542	-0.219 (inactive) and 0.0262 (inactive)	0.78 (inactive) and -0.351 (inactive)	-0.264 (inactive) and 0.692 (inactive)	-1.09 (inactive) and -0.277 (inactive)	0.0255 and -0.695	-0.05 and -0.0413	2.06 and 0.536	2.17 and 1.72	2.31 and 2.25	0.185 (inactive) and 0.394 (inactive)	-0.144 and 0.167	1.5 (inactive) and 1.02 (inactive)	0.77 (inactive) and -0.108 (inactive)	-1.61 (inactive) and -1.45 (inactive)	0.252 (inactive) and -0.0932 (inactive)	-0.519 and -0.437	-2.1 (inactive) and -1.99 (inactive)	-2.58 (inactive) and -1.13 (inactive)	-1.28 and -0.837
C[N+](C)(C)CCCCNC(=O)[C@H]1C[C@H]2C(=O)N[C@@H](CCCC[N+](C)(C)C)C(=O)N2[C@H]1c1cccc(OCCO)c1	0.949 and 0.646	-0.0036 (inactive) and -0.177 (inactive)	-0.281 (inactive) and 0.741 (inactive)	-0.667 (inactive) and -0.268 (inactive)	-0.393 (inactive) and -0.441 (inactive)	-0.853 and -0.0338	-0.025 and 0.0631	-1.08 and 1.03	-0.879 and 2.09	2.21 and 2.31	-0.398 (inactive) and -0.737 (inactive)	0.266 and -0.483	1.37 (inactive) and 2.16 (inactive)	0.244 (inactive) and 0.944 (inactive)	-0.706 (inactive) and 0.0108 (inactive)	0.155 (inactive) and 0.23 (inactive)	0.2 and -0.314	-0.187 (inactive) and -1.8 (inactive)	-0.217 (inactive) and -0.934 (inactive)	0.0197 and 0.0552
C=CCN(Cc1ccccc1)C(=O)C1N(CCCCCCO)C(=O)C2C(C(=O)O)C3C=CC21O3 (stereo not given)	-1.02 and -1.77	-0.118 (inactive) and 0.533 (inactive)	-0.12 (inactive) and -1.45 (inactive)	-1.31 (inactive) and -1.44 (inactive)	-0.665 (inactive) and -0.279 (inactive)	-1.02 and -1.77	-0.159 and -0.21	-3.02 and -4.56	-2.45 and 0.914	-1.62 and -1.85	-0.107 (inactive) and 0.999 (inactive)	-0.0508 and -0.101	0.506 (inactive) and 0.459 (inactive)	-0.232 (inactive) and -0.314 (inactive)	-0.911 (inactive) and -0.362 (inactive)	0.135 (inactive) and 0.161 (inactive)	-0.276 and 0.27	0.498 (inactive) and 0.0836 (inactive)	-0.308 (inactive) and -0.348 (inactive)	0.751 and 0.232
C=C[C@H](OC)[C@@H](O)c1ccc(OCCO)cc1	-0.181 and -0.509	-0.238 (inactive) and 0.881 (inactive)	-0.354 (inactive) and -1.35 (inactive)	0.833 (inactive) and -0.0533 (inactive)	0.2 (inactive) and -1.46 (inactive)	-1.59 and -1.75	-0.258 and -0.244	-1.15 and -1.11	-0.812 and -1.99	-0.459 and -0.143	-0.389 (inactive) and 0.805 (inactive)	-0.328 and -0.147	0.749 (inactive) and 0.142 (inactive)	0.305 (inactive) and 0.0012 (inactive)	-0.442 (inactive) and -0.321 (inactive)	0.0568 (inactive) and 0.352 (inactive)	0.136 and 0.135	0.844 (inactive) and -0.354 (inactive)	-1.32 (inactive) and -0.339 (inactive)	-0.372 and 0.317
C=CCN(C(=O)C(c1cccs1)N(CCOCCO)C(=O)/C=C\C(=O)O)c1ccc(OC)cc1 (stereo not given)	-0.459 and -0.385	-0.751 (inactive) and -0.299 (inactive)	-2.23 (inactive)	-1.58 (inactive) and -0.749 (inactive)	-0.418 (inactive) and -1.15 (inactive)	-1.09 and -2.3	-0.128 and -0.208	-0.16 and -1.77	-1.17 and -0.642	-0.452 and 0.0229	3.55 (inactive) and 2.87 (inactive)	-0.262 and -0.142	0.195 (inactive) and -0.888 (inactive)	-0.567 (inactive) and -0.967 (inactive)	0.0684 (inactive) and -1.43 (inactive)	-0.922 (inactive) and -0.842 (inactive)	2.24 and 0.28	0.118 (inactive) and -0.448 (inactive)	-0.578 (inactive) and -1.19 (inactive)	-0.0456 and 0.0347
COC(=O)C1=C(C)N(Cc2ccccc2)C2=C(C(=O)c3ccccc3)[C@H](c3ccccc3)[C@@](O)(C(=O)OC)C(=O)N2[C@@H]1c1ccccc1	0.0925 and 0.179	-2.35 (inactive) and 0.428 (inactive)	-1.1 (inactive) and -0.472 (inactive)	3.09 (inactive) and -0.989 (inactive)	0.415 (inactive) and -1.18 (inactive)	0.077 and -0.118	0.0173 and -0.224	0.0486 and 0.0903	0.483 and -0.0314	0.557 and 0.757	0.809 (inactive) and 0.498 (inactive)	-0.234 and -0.168	1.74 (inactive) and 0.552 (inactive)	0.852 (inactive) and 0.417 (inactive)	-0.326 (inactive) and -0.171 (inactive)	0.442 (inactive) and 0.39 (inactive)	0.533 and -0.266	1.06 (inactive) and 0.0122 (inactive)	0.59 (inactive) and -0.238 (inactive)	1.59 and 0.157
CCOC(=O)[C@H](Cc1ccccc1)NC(=O)CCC1CC(OC(=O)NCc2cccc3ccccc23)CC2(CCCC(COC(=O)NCCCN3CCCC3=O)O2)O1 (stereo not given in full)	0.0828	-0.486 (inactive)	-1.02 (inactive)	-0.072 (inactive)	0.309 (inactive)	0.609	-0.154	0.0655	0.327	0.63	-0.0133 (inactive)	0.0371	-0.532 (inactive)	-0.874 (inactive)	-2.17 (inactive)	-0.685 (inactive)	-0.46	1.09 (inactive)	0.487 (inactive)	-0.609
COc1ccc(O[C@H]2C=C[C@@H](c3ccccc3)O[C@@H]2COC(=O)CCC(C)=NO[C@H](C)c2cn([C@H](CO)Cc3ccccc3)nn2)cc1	0.205 and -0.274	-1.93 (inactive) and -1.7 (inactive)	0.916 (inactive) and 1.05 (inactive)	2.66 (inactive) and 1.53 (inactive)	1.83 (inactive) and 0.775 (inactive)	0.379 and 2.03	0.344 and 0.104	0.362 and 0.702	0.127 and 0.463	0.372 and 1.69	0.756 (inactive) and 0.0906 (inactive)	0.273 and -0.553	14.1 (active) and 13.6 (active)	1.6 (inactive) and 2.16 (inactive)	2.07 (inactive) and 1.09 (inactive)	0.711 (inactive) and 0.907 (inactive)	-0.112 and -0.835	-2.32 (inactive) and -2.14 (inactive)	0.0167 (inactive) and -2.56 (inactive)	-1.63 and -3.66
C#CCN1C(/C=C/c2ccccc2)C(=O)OC[C@H]1c1ccccc1 (stereo not given in full)	0.161 and 0.111	-5.93 (inactive) and -0.403 (inactive)	-0.793 (inactive)	2.48 (inactive) and -0.682 (inactive)	-1.66 (inactive) and -0.836 (inactive)	-0.0296 and -0.175	-0.0853 and 0.0807	0.419 and -0.479	0.436 and 0.128	0.713 and 1.03	1.75 (inactive) and 0.239 (inactive)	-0.021 and -0.0536	4.02 (inactive) and 1.57 (inactive)	0.277 (inactive) and 0.538 (inactive)	0.244 (inactive) and 0.713 (inactive)	-0.947 (inactive) and 0.377 (inactive)	4.14 and -0.153	0.353 (inactive) and 1.86 (inactive)	0.0869 (inactive) and 0.344 (inactive)	0.189 and 0.518

From PubChem BioAssay
